# Experimental data reported in PubChem BioAssay (NCI).
# About 83,000 compounds went through this panel and 20% of them were active in at least one assay; those are over-represented in the sample as a whole.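 Note: values are percent growth. 100 is the growth of untreated cells, values between 100 and 0 indicate rising inhibition; between -100 and 0 indicates cell death.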 Unmarked numbers belong to inactive results. Active and inactive are the calls of the source. How the source made its calls: active means growth percent below 10; inactive means the rest.
# System: SF-268 CNS
# Test: NCI-60 one-dose screen, 48 h (100 = growth as untreated, 0 = no growth, -100 = all killed)
# Settings: 10 µM unless noted
row,SMILES,growth
1,C#C[C@]1(O)CC[C@H]2[C@@H]3CC=C4c5sc(Nc6cc(C)cc(C)c6)nc5CC[C@]4(C)[C@H]3CC[C@@]21C,22.3%
2,CCCC[n+]1ccc(SCC(=O)n2ccc3ccccc32)c2ccccc21,101%
3,CC(C)(C)c1cc(NC(=O)Nc2ccc(-c3cn4c5c(sc4n3)CCc3cn(CCCN4CCCCC4)cc3-5)cc2)no1,-58.2% (active)
4,CCCCCCNC(=O)Oc1ccc(/C(=C(/C)c2ccc(OC)cc2)c2ccc(OCCN3CCCCCC3)cc2)cc1,60.3%
5,Cn1cc(-c2cc3ncnc(Nc4ccc(CC(=O)Nc5nc(C(C)(C)C)cs5)cc4)c3s2)cn1,56.2%
6,O=C(CCCCCC/C=C\c1csc(Br)n1)NO,108%
7,COc1ccc(C(=O)c2c(N)c(C#N)cn2-c2ccc(Cl)cc2Cl)cc1,100%
8,Cc1ccc2c(n1)C(=O)C(Cl)=C(Nc1cccc(C(F)(F)F)c1)C2=O,100%
9,O=C1[C@H]2Cc3c([nH]c4ccccc34)[C@H](c3ccc(Cl)cc3)N2C(=O)CN1C1CCN(CC2CCCCC2)CC1,60.2%
10,COc1ccc(/C=N/NC(=O)c2c(N)nn(C)c2Nc2ccccc2)cc1,58.6%
11,Fc1ccc2nc(-c3cnn4cccnc34)sc2c1,82.5%
12,O=C(/C=C/c1cccc(F)c1)c1cccc(OCCCCOc2cccc(C(=O)/C=C/c3cccc(F)c3)c2)c1,99.7%
13,O=C(COc1ccc(/C=C2\C(=O)Nc3ccc(Cl)cc32)cc1)Nc1ccc(Cl)cc1,51.1%
14,O=C(Nc1cccc(Cl)c1)Nc1nc2cc([N+](=O)[O-])ccc2o1,37.3%
15,COc1ccc(NC(=O)CCCCCCNC(=O)C(O)(O)C(F)(F)F)cc1,56.5%
16,CC(=O)N(O)CCCCCNC(=O)CCC(=O)N(O)CCCCCNC(=O)CCC(=O)N(O)CCCCCN(CCCCCCCCCC[P+](c1ccccc1)(c1ccccc1)c1ccccc1)CCCCCCCCCC[P+](c1ccccc1)(c1ccccc1)c1ccccc1,16.2%
17,Cc1cc(Br)ccc1-n1cc(C#N)c(N)c1C(=O)c1ccc(Br)cc1,114%
18,CN(C)S(=O)(=O)c1ccc(-c2nc(C(Cl)Cl)nc3cc(-c4ccccc4)nn23)cc1,88.2%

row,SMILES,growth
1,CN1CCN(c2ccc(Nc3nc(NCCNC(=O)c4ccc(F)cc4)c4sccc4n3)cc2)CC1,73.8%
2,O=[N+]([O-])c1ccc(NC(=S)NNC(=S)Nc2ccc(Br)cc2)cc1,101%
3,C/C(=N\NC(=O)/C=C/CC(=O)O)c1nnn(-c2ccc([N+](=O)[O-])cc2)c1C,96.9%
4,CN1CCN(c2ccc(Nc3nc(NCCCNS(=O)(=O)c4ccc(F)cc4)c4sccc4n3)cc2)CC1,60.3%
5,N#CC1=C2NCCCNc3oc(nc3C#N)Cc3ccccc3CC(=N1)O2,101%
6,COc1ccccc1/C=C1\Oc2ccc(O)c(O)c2C1=O,102%
7,COc1ccc(NC2=C(Br)C(=O)C(C)=C(C)C2=O)cc1OC,95.3%
8,O=C(Nc1ccc(N=Cc2c(O)[nH]c3ccccc23)cc1)Nc1ccc(S(=O)(=O)Nc2ncccn2)cc1,109%
9,NC(=O)c1c(NC(=O)c2ccc(C(F)(F)F)cc2)sc2c1CCC(=O)C2,13.2%
10,O=C(/C=C/c1cccc(Br)c1)c1cccc(OCCCCOc2cccc(C(=O)/C=C/c3cccc(Br)c3)c2)c1,99.9%
11,O=C(CCCCCCNC(=O)c1csc(Br)n1)NO,69.4%
12,CC1CC(=O)C2=C(C1)Nc1ccc(Br)cc1CC2c1c[nH]c2ccc(Br)cc12 (stereo unspecified),67.8%
13,C#CCN(C)CCCOc1ccc(NCc2ccc(C(=O)NO)cc2)cc1Cl,30.3%
14,CC(=O)Nc1nc(C)c(-c2csc(Nc3ccccc3)n2)s1,46.7%
15,Cc1csc(/N=C(N)/N=C(\N)c2cccc(C#N)c2)n1,77.4%
16,Clc1cccc(/C=N/Nc2nc(N/N=C/c3cccc(Cl)c3)nc(N3CCCCC3)n2)c1,92%
17,O=C1[C@H]2Cc3c([nH]c4ccccc34)[C@H](c3ccc(Br)cc3)N2C(=O)CN1C1CCN(CC2CCCCC2)CC1,66.8%
18,Cc1[nH]c(C(=O)Nc2ccc(C(=O)NCC3CCNCC3)cc2OC(C)C)c(Cl)c1Cl,76.6%
